In PubChem BioAssay AID1159580 (chemical genetic matrix, 2015):
“And” between values parts separate entries of the source, which are not always exact repeats. Equal entries are not always repeated. Hit rate of the full screen: of about 5,500 compounds, about 2,000 (36%) were called active. Not shown: some 18% with an inconclusive outcome. Rule as the data show it: active = normalized growth mostly below about 0.91 (no sharp cut-off); inconclusive = no clear call, values can overlap the other calls; inactive = mostly above about 0.92. The list shows a part of the results.

Assay: chemical genetic growth profiling, strain panel (AID 1159580);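 also: tested at 20 µM; growth read once vehicle control cultures reached saturation at 30 °C; 1 = growth at the plate median or of vehicle wells; lower values mean less growth of the strain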
Conditions: S. cerevisiae deletion strains, growth OD

Measured: normalized growth

Cc1cc(C(C)(C)C)cc(C)c1CC1=NCCN1
inactive: locus YAL013W, strain DEP1, hits give low values 1.02 and 0.999 | locus YAL021C, strain ccr4, hits give low values 0.987 | locus YAL026C, strain drs2, hits give low values 0.986 | locus YAL030W, strain snc1, hits give low values 1 | locus YAL040C, strain CLN3, hits give low values 0.976 | locus YBL061C, strain skt5, hits give low values 0.999 | locus YBR009C, strain hhf1, hits give low values 0.957 | locus YBR021W, strain FUR4, hits give low values 1.02 | locus YBR023C, strain chs3, hits give low values 1.01 | locus YBR171W, strain sec66, hits give low values 1.01 | locus YBR229C, strain ROT2, hits give low values 1.01 | locus YBR231C, strain swc5, hits give low values 1 | locus YBR279W, strain paf1, hits give low values 0.993 | locus YCL011C, strain gbp2, hits give low values 0.988 | locus YCL016C, strain dcc1, hits give low values 0.99 | locus YCL029C, strain bik1, hits give low values 1.01 | locus YCL061C, strain MRC1 (second series), hits give low values 0.999 | locus YCL061C, strain MRC1, hits give low values 1.02 | locus YCL069W, strain vba3, hits give low values 1 | locus YCR088W, strain abp1, hits give low values 0.996 | locus YDL005C, strain med2, hits give low values 1.01 | locus YDL035C, strain GPR1, hits give low values 1.03 | locus YDL040C, strain nat1, hits give low values 1 | locus YDL074C, strain BRE1, hits give low values 1.02 | locus YDL101C, strain DUN1, hits give low values 1.01 | locus YDL134C, strain PPH21, hits give low values 1.02 | locus YDL185W, strain tfp1, hits give low values 1.01 | locus YDL192W, strain arf1, hits give low values 1.01 | locus YDR001C, strain nth1, hits give low values 1.01 | locus YDR069C, strain doa4, hits give low values 1.02 | locus YDR101C, strain arx1, hits give low values 1 | locus YDR137W, strain rgp1, hits give low values 0.994 | locus YDR150W, strain NUM1, hits give low values 1.02 | locus YDR159W, strain sac3, hits give low values 0.941 | locus YDR162C, strain NBP2, hits give low values 1.01 | locus YDR195W, strain ref2 1.01 | locus YDR297W, strain sur2, hits give low values 1 | locus YDR318W, strain mcm21, hits give low values 0.995 | locus YDR334W, strain swr1, hits give low values 0.993 | locus YDR335W, strain msn5, hits give low values 0.999 | locus YDR363W, strain ESC2, hits give low values 1 | locus YDR388W, hits give low values 1 | locus YDR392W, strain spt3, hits give low values 0.926 | locus YDR502C, strain sam2, hits give low values 0.998 | locus YEL003W, strain gim4, hits give low values 1.01 | locus YEL037C, strain rad23, hits give low values 1 | locus YEL061C, strain CIN8 (second series), hits give low values 0.997 | locus YEL061C, strain CIN8, hits give low values 1.02 | locus YER002W, strain NOP16, hits give low values 1 | locus YER015W, strain faa2, hits give low values 0.998 | locus YER016W, strain bim1, hits give low values 0.973 | locus YER110C, hits give low values 0.994 | locus YER111C, strain swi4, hits give low values 1 | locus YER155C, strain BEM2 (second series), hits give low values 1.02 | locus YER155C, strain BEM2, hits give low values 1.01 | locus YER167W, strain BCK2, hits give low values 1.01 | locus YFR010W, strain ubp6, hits give low values 1.02 | locus YGL078C, strain dbp3, hits give low values 1 | locus YGL086W, strain mad1, hits give low values 1 | locus YGL167C, strain pmr1, hits give low values 1 | locus YGL173C, strain kem1, hits give low values 1.02 | locus YGL227W, strain vid30, hits give low values 1 | locus YGL240W, strain doc1, hits give low values 1.03 | locus YGL248W, strain PDE1, hits give low values 1 | locus YGL253W, strain hxk2, hits give low values 0.977 | locus YGR078C, strain PAC10, hits give low values 1.01 | locus YGR135W, strain pre9, hits give low values 1 | locus YGR229C, strain SMI1, hits give low values 1.02 | locus YGR252W, strain gcn5, hits give low values 0.951 | locus YHR013C, strain ard1, hits give low values 0.971 | locus YHR027C, strain rpn1, hits give low values 0.993 | locus YHR030C, strain SLT2, hits give low values 1.02 and 1.01 | locus YHR079C, strain IRE1 (second series), hits give low values 0.995 | locus YHR079C, strain IRE1, hits give low values 1.01 | locus YHR094C, strain hxt1, hits give low values 1 | locus YHR129C, strain ARP1, hits give low values 1.01 | locus YHR142W, strain chs7, hits give low values 1.02 | locus YHR200W, strain rpn10, hits give low values 1 | locus YIL066C, strain RNR3, hits give low values 1.02 | locus YIL073C, strain SPO22, hits give low values 1.04 | locus YIL125W, strain kgd1, hits give low values 0.997 | locus YIR030C, strain dcg1, hits give low values 1 | locus YJL092W, strain hpr5, hits give low values 1.02 | locus YJL095W, strain BCK1 (second series), hits give low values 1.01 | locus YJL095W, strain BCK1, hits give low values 1.01 and 0.982 | locus YJL115W, strain asf1, hits give low values 0.985 | locus YJL129C, strain trk1, hits give low values 1.02 | locus YJL134W, strain LCB3, hits give low values 1.01 | locus YJL154C, strain vps35, hits give low values 1.01 | locus YJL164C, strain tpk1, hits give low values 0.98 | locus YJL166W, strain qcr8, hits give low values 1.03 | locus YJL168C, strain set2, hits give low values 0.998 | locus YJL187C, strain SWE1 (second series), hits give low values 1.03 | locus YJR043C, strain POL32, hits give low values 1 | locus YJR066W, strain TOR1, hits give low values 0.937
